Compound activity (PubChem BioAssay)
Compounds with a hit are over-represented: about 9.5% of the library has one in this group of screens.
ALDH1A1 inh = blocks purified human ALDH1A1 activity. P00352. Purified ALDH1A1, NADH fluorescence, propionaldehyde substrate. Potency, µM (highest dose often 75.3 µM), without a hit: at the highest dose activity, negative = inhibition, hits mostly inhibitors. hit rate 7.3% among 220,000. AID 1030; active means well fitted inhibition curve with a large enough effect, not every such curve was filed as active; inconclusive means small, poorly fitted or top-dose-only effect, or another doubt; inactive means no such curve, though single readings can be large or run the other way;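 further: plate controls were no enzyme wells and a reference inhibitor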
Target sequence (P00352 whole entry, looked up): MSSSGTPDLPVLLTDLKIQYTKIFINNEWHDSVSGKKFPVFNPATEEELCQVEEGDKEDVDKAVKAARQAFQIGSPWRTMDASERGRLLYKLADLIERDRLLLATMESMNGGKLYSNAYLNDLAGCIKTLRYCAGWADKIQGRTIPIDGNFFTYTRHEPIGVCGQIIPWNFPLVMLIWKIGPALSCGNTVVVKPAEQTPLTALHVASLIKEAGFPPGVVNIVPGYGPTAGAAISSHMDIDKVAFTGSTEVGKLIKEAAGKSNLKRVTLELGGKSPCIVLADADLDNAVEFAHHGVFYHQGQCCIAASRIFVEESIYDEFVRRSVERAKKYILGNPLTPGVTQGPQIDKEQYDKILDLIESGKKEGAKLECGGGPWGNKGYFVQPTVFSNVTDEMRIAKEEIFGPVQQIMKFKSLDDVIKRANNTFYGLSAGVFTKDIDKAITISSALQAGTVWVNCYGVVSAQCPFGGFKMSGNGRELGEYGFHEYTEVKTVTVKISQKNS
NPSR antagonist = blocks cAMP signaling of the human neuropeptide S receptor | CHO-NPSR cells, cAMP TR-FRET, antagonist mode | Q6W5P4 | hit rate 1% among 220,000 | Potency, µM (titrated, usually from 38.3 µM), for inactives: at the highest dose activity change, negative = inhibition, most hits filed as inhibitors; further: nearly all actives have a fitted effect of over 50% in size
HPGD inh = inhibitors of human 15-hydroxyprostaglandin dehydrogenase (HPGD) | purified HPGD, NADH fluorescence kinetic, PGE2 substrate | hit rate 4.3% among 150,000 | Potency, µM, for inactives: top-dose activity change, negative = inhibition, most hits filed as inhibitors | AID 894 | P15428; active means well fitted inhibition curve with a large enough effect, not every such curve was filed as active; inconclusive means small, poorly fitted or top-dose-only effect, or another doubt; inactive means no such curve, though single readings can be large or run the other way
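20 nM HPGD preincubated 15 min at room temperature with compound in 50 mM Tris-HCl pH 8, 0.01% Tween 20. Started with 1 mM NAD+ and 30 uM prostaglandin E2; NADH fluorescence (360/450 nm) read 5 times over 30-s intervals, last minus first.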
Tau fluor counter = counter-screen for tau fibril formation inhibitors; tau K18 P301L Alexa594 fluorescence, heparin fibrillization; Potency, µM (series often up to 57.7 µM), without a hit: at the top dose activity change, negative = decrease; hit rate 0.93% among 280,000; AID 1463; further: nearly all actives have a fitted effect of over 55% in size
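Human tau K18 P301L (15 uM unlabeled, 0.24 uM Alexa 594-labeled) in 100 mM sodium acetate pH 7 with 20 uM heparin, 6 hr at 37 C. ThT 30 uM added, 1 hr ambient; Alexa 594 FP and total fluorescence read at 555/632 nm.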
Tau ThT inhib = blocks human tau fibril formation measured by thioflavin T; P10636; recombinant tau K18 P301L (four-repeat tau fragment), heparin-induced fibrillization, ThT fluorescence; Potency, µM (series often up to 57.4 µM), inactives show top-dose activity, negative = inhibition, usual class: inhibitors; hit rate 2.1% among 270,000; AID 1460; further: nearly all actives have a fitted effect of over 55% in size
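Recombinant human tau K18 fragment […] carrying P301L, 15 uM unlabeled plus 0.24 uM Alexa 594-labeled, was fibrillized with 20 uM heparin in 100 mM sodium acetate pH 7 for 6 hr at 37 C; 30 uM ThT fluorescence read after 1 hr.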
Tau fibril FP = blocks human tau fibril formation measured by polarization | K18 P301L tau heparin fibrillization, Alexa594 FP, 6 h | hit rate 0.39% among 280,000 | Potency, µM (doses to about 57.7 µM), inactives show at the highest dose activity, negative = inhibition, most hits filed as inhibitors; further: nearly all actives have a fitted effect of over 55% in size
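Steps: dispense K18 P301L tau (15 uM plus 0.24 uM Alexa 594 tracer, final) in pH 7 sodium acetate; add compound; add heparin (20 uM final); incubate 6 hr, 37 C; add ThT (30 uM final); after 1 hr ambient, read FP.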
Numbers without * were called inactive; ? = inconclusive; . = no result given; [ ] = dose if it differs, or a comment. Unless noted, the call rests on the fitted dose curve; in most records, active means well fitted curve in the direction sought with a large enough effect; inconclusive means small, poorly fitted or top-dose-only effect, or another doubt; inactive means no such curve, though single readings can be large; an effect the other way counts as inactive or inconclusive. Unless noted, on the % scale 0 is the no-effect control and ±100 the full control effect; potency means the concentration at half of the fitted maximal effect.

SMILES	ALDH1A1 inh	NPSR antagonist	HPGD inh	Tau fluor counter	Tau ThT inhib	Tau fibril FP
O=C(/C=C/c1ccccc1)NCCSCc1ccccc1	1µM*	0%	3.2µM*	9%	10%	-1%
CCN1CCN(c2cc(C)c3cc(NC(=O)Cc4ccccc4OC)ccc3n2)CC1	?	-15%[46.1 µM]	?	-4%	-9%	?
COC(=O)c1ccc(N2CCCCC2)c(NS(=O)(=O)c2ccc(C)cc2)c1	7.9µM*	-26%[46.1 µM]	-12%	-29%	-11%	5%
Cc1ccc(/C=C/C(=O)NCc2cccs2)o1	4µM*	-9%	.	-10%	?	?
COc1ccc2c(c1)Sc1ccccc1N2CCN(C)C	-10%	-11%[46.1 µM]	5%	-5%	-5%	2%
CCCCC/C=C\C[C@@H](O)/C=C/C=C\CCC(=O)O	-3%	.	-2%	-11%	-7%	2%
O=[N+]([O-])c1ccc(NC(=S)NCc2ccncc2)cc1	11µM*	-5%	.	?	-16%	-14%
COc1ccc(/C=C/C(=O)c2ccccc2O)cc1	-6%[13.5 µM]	-12%	-27%	-13%[11.6 µM]	?	8%[11.6 µM]
CCOC(=O)c1nnn(-c2nonc2N)c1CSc1ccccc1	?	-21%[46.1 µM]	2%	-19%	-14%	-7%
CC(=O)C1=C(C)NC(SCC(=O)c2cc(Cl)ccc2Cl)=C(C#N)C1c1ccco1 (centres undefined)	25µM*	10µM*	28µM*	?	28µM*	?
Clc1ccc(-c2nnc3n2CCCCC3)cc1	-1%	-3%[46.1 µM]	16µM*	-6%	-9%	3%
COC(=O)c1cc(OC)c(OC)cc1NC(=O)Nc1cccc(C(C)=O)c1	-8%	8%	.	5%	5%	1%
COc1ccc(/C=N/NC(=O)c2[nH]ncc2Br)c(OC)c1	18%	-1%[46.1 µM]	-16%	-5%	?	0%
CCOc1ccc(C(=O)Nc2nnc(NC(=S)Nc3ccccc3)s2)cc1	7.1µM*	-33%	.	?	-17%	?
CC(C)(C)c1ccc(OCc2nnc(-c3ccccc3)o2)cc1	.	.	.	-14%	-18%	-3%
CCCCC(=O)NNC(=S)NC(=O)c1cccc([N+](=O)[O-])c1	1.8µM*	-7%[46.1 µM]	8.9µM*	3%	3%	2%
CCN1CCN(CCCNC(=O)Cn2nc(C)n3c(cc4cc(C)ccc43)c2=O)CC1	.	.	.	1%	0%	4%
O=C(CSc1cn(CCNC(=O)c2cccs2)c2ccccc12)NC1CCCCC1	?	-25%[46.1 µM]	-30%	-25%	-15%	8%
CCOc1ccc(-n2c(N)c(C(=O)NCc3cccnc3)sc2=S)cc1	?	-9%[46.1 µM]	35µM*	-14%	-7%	?
COc1cccc(Nc2sc(C(=O)c3ccc(Cl)cc3)c(N)c2C(=O)NCc2ccc(C)cc2)c1	.	.	.	?	?	7%
CCOC(=O)c1ccc(NC(=O)C(C)N2C(=O)c3ccccc3C2=O)cc1 (centres undefined)	?	?	-11%	-11%	-8%	1%
Oc1ccc(/C=N/Nc2nc(N3CCCCCC3)nc(N3CCCCCC3)n2)c(O)c1	10%	?	.	10µM*[quencher]	?	-14%
Cc1ccc(NC(=O)N/C=C/c2ccccc2)cc1	?	0%[46.1 µM]	-5%	-25%	-18%	6%
CCN1CC2CCCC3(C1)C(=O)NC1(CCCCC1)N=C23 (centres undefined)	32µM*	10%[46.1 µM]	-10%	-3%	-7%	-4%
CCCCN(C)CCNC(=O)c1cc(=O)[nH]c2ccc(S(=O)(=O)N3CCCCCC3)cc12	.	.	.	-7%	-1%	-7%
O=C(Nc1ccc(Nc2ccccc2)cc1)C1CC1	-7%	-18%[46.1 µM]	-15%	?	?	8%
